Assay results published in PubChem BioAssay AID1159580 (chemical genetic matrix, 2015).
Out of some 5,500 compounds screened, about 2,000 (36%) were called active. About 18% were inconclusive and are not listed. Rule as the data show it: active = normalized growth mostly below about 0.91 (no sharp cut-off); inconclusive = no clear call, values can overlap the other calls; inactive = mostly above about 0.92. The list shows a part of the results.

Test: chemical genetic growth profiling, strain panel (AID 1159580);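 also: tested at 20 µM; growth read once vehicle control cultures reached saturation at 30 °C; 1 = growth at the plate median or of vehicle wells; lower values mean less growth of the strain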
Conditions: S. cerevisiae deletion strains, growth OD
[1] = locus YAL021C, strain ccr4, stronger effect = lower value
[2] = locus YAL026C, strain drs2, stronger effect = lower value
[3] = locus YAL030W, strain snc1, stronger effect = lower value
[4] = locus YBL061C, strain skt5, stronger effect = lower value
[5] = locus YBR009C, strain hhf1, stronger effect = lower value
[6] = locus YBR023C, strain chs3, stronger effect = lower value
[7] = locus YBR171W, strain sec66, stronger effect = lower value
[8] = locus YBR231C, strain swc5, stronger effect = lower value
[9] = locus YBR279W, strain paf1, stronger effect = lower value
[10] = locus YCL011C, strain gbp2, stronger effect = lower value
[11] = locus YCL016C, strain dcc1, stronger effect = lower value
[12] = locus YCL061C, strain MRC1, stronger effect = lower value
[13] = locus YCL069W, strain vba3, stronger effect = lower value
[14] = locus YCR088W, strain abp1, stronger effect = lower value
[15] = locus YDL005C, strain med2, stronger effect = lower value
[16] = locus YDL040C, strain nat1, stronger effect = lower value
[17] = locus YDR001C, strain nth1, stronger effect = lower value
[18] = locus YDR069C, strain doa4, stronger effect = lower value
[19] = locus YDR137W, strain rgp1, stronger effect = lower value
[20] = locus YDR159W, strain sac3, stronger effect = lower value
[21] = locus YDR297W, strain sur2, stronger effect = lower value
[22] = locus YDR334W, strain swr1, stronger effect = lower value
[23] = locus YDR335W, strain msn5, stronger effect = lower value
[24] = locus YDR392W, strain spt3, stronger effect = lower value
[25] = locus YEL003W, strain gim4, stronger effect = lower value
[26] = locus YEL037C, strain rad23, stronger effect = lower value
[27] = locus YEL061C, strain CIN8 (second series), stronger effect = lower value
[28] = locus YER015W, strain faa2, stronger effect = lower value
[29] = locus YER016W, strain bim1, stronger effect = lower value
[30] = locus YER111C, strain swi4, stronger effect = lower value
[31] = locus YER155C, strain BEM2 (second series), stronger effect = lower value
[32] = locus YFR010W, strain ubp6, stronger effect = lower value
[33] = locus YGL167C, strain pmr1, stronger effect = lower value
[34] = locus YGL173C, strain kem1, stronger effect = lower value
[35] = locus YGL227W, strain vid30, stronger effect = lower value
[36] = locus YGL240W, strain doc1, stronger effect = lower value
[37] = locus YGL253W, strain hxk2, stronger effect = lower value
[38] = locus YHR013C, strain ard1, stronger effect = lower value
[39] = locus YHR027C, strain rpn1, stronger effect = lower value
[40] = locus YHR030C, strain SLT2, stronger effect = lower value
[41] = locus YHR079C, strain IRE1, stronger effect = lower value
[42] = locus YHR142W, strain chs7, stronger effect = lower value
[43] = locus YJL092W, strain hpr5, stronger effect = lower value
[44] = locus YJL095W, strain BCK1 (second series), stronger effect = lower value
[45] = locus YJL095W, strain BCK1, stronger effect = lower value
[46] = locus YJL115W, strain asf1, stronger effect = lower value
[47] = locus YJL129C, strain trk1, stronger effect = lower value
[48] = locus YJL154C, strain vps35, stronger effect = lower value
[49] = locus YJL164C, strain tpk1, stronger effect = lower value
[50] = locus YJL166W, strain qcr8, stronger effect = lower value
[51] = locus YJL187C, strain SWE1, stronger effect = lower value
[52] = locus YJR066W, strain TOR1, stronger effect = lower value
[53] = locus YKL160W, strain elf1, stronger effect = lower value
[54] = locus YKR026C, strain gcn3, stronger effect = lower value
[55] = locus YKR091W, strain srl3, stronger effect = lower value
[56] = locus YLL001W, strain dnm1, stronger effect = lower value
[57] = locus YLL026W, stronger effect = lower value
[58] = locus YLL041C, strain sdh2, stronger effect = lower value
[59] = locus YLR027C, strain aat2, stronger effect = lower value
[60] = locus YLR113W, strain HOG1, stronger effect = lower value
[61] = locus YLR221C, strain rsa3, stronger effect = lower value
[62] = locus YLR258W, strain gsy2, stronger effect = lower value
[63] = locus YLR262C, strain YPT6 (second series), stronger effect = lower value
[64] = locus YLR320W, strain mms22, stronger effect = lower value
[65] = locus YLR342W, strain FKS1, stronger effect = lower value
[66] = locus YLR357W, strain rsc2, stronger effect = lower value
[67] = locus YLR370C, strain arc18, stronger effect = lower value
[68] = locus YLR384C, strain iki3, stronger effect = lower value
[69] = locus YML120C, strain ndi1, stronger effect = lower value
[70] = locus YMR058W, strain fet3, stronger effect = lower value
[71] = locus YMR125W, strain sto1, stronger effect = lower value
[72] = locus YMR129W, stronger effect = lower value
[73] = locus YMR205C, strain PFK2, stronger effect = lower value
[74] = locus YMR231W, strain pep5, stronger effect = lower value
[75] = locus YNL071W, strain lat1, stronger effect = lower value
[76] = locus YNL183C, strain NPR1, stronger effect = lower value
[77] = locus YNL209W, strain ssb2, stronger effect = lower value
[78] = locus YNL248C, strain rpa49, stronger effect = lower value
[79] = locus YNL322C, strain KRE1 (second series), stronger effect = lower value
[80] = locus YNR049C, strain mso1, stronger effect = lower value
[81] = locus YOR001W, strain rrp6, stronger effect = lower value
[82] = locus YOR070C, strain gyp1, stronger effect = lower value
[83] = locus YOR080W, strain dia2, stronger effect = lower value
[84] = locus YOR083W, strain WHI5, stronger effect = lower value
[85] = locus YOR106W, strain vam3, stronger effect = lower value
[86] = locus YOR231W, strain MKK1, stronger effect = lower value
[87] = locus YOR265W, strain rbl2, stronger effect = lower value
[88] = locus YOR270C, strain vph1, stronger effect = lower value
[89] = locus YOR290C, strain snf2, stronger effect = lower value
[90] = locus YPL051W, strain arl3, stronger effect = lower value
[91] = locus YPL078C, strain atp4, stronger effect = lower value
[92] = locus YPL106C, strain sse1, stronger effect = lower value
[93] = locus YPL240C, strain hsp82, stronger effect = lower value
[94] = locus YPL256C, strain CLN2, stronger effect = lower value

Measured: normalized growth

CCN[C@@H]1C[C@H](N)[C@@H](O[C@H]2OC(CN)=CC[C@H]2N)[C@H](O)[C@H]1OC1OC[C@](C)(O)[C@H](NC)[C@H]1O (stereo not given in full)
inactive: [1] 0.983 | [2] 0.995 | [3] 1.01 | [4] 1 | [5] 1.02 | [6] 1 | [7] 0.996 | [8] 1.01 | [9] 1.01 | [10] 0.977 | [11] 1 | [12] 0.989 | [13] 0.994 | [14] 0.983 | [15] 1 | [16] 1.01 | [17] 0.985 | [18] 1.01 | [19] 0.96 | [20] 1.01 | locus YDR195W, strain ref2 0.993 | [21] 0.998 | [22] 0.979 | [23] 0.986 | [24] 0.998 | [25] 0.989 | [26] 0.948 | [27] 0.981 | [28] 1.02 | [29] 0.997 | [30] 0.994 | [31] 1.01 | [32] 0.975 | [33] 0.998 | [34] 1 | [35] 0.995 | [36] 1.01 | [37] 0.995 | [38] 1.02 | [39] 0.999 | [40] 0.97 | [41] 1.02 | [42] 0.946 | [43] 0.984 | [44] 1.01 | [45] 0.972 | [46] 0.998 | [47] 0.989 | [48] 0.996 | [49] 0.996 | [50] 1.01 | [51] 1 | [52] 0.947 | [53] 0.986 | [54] 0.978 | [55] 0.995 | [56] 0.981 | [57] 1.01 | [58] 0.988 | [59] 1.01 | [60] 0.953 | [61] 0.987 | [62] 1 | [63] 1 | [64] 1.01 | [65] 0.997 | [66] 0.986 | [67] 0.994 | [68] 1 | [69] 0.983 | [70] 0.986 | [71] 1 | [72] 0.994 | [73] 1.03 | [74] 1 | [75] 1 | [76] 0.935 | [77] 1 | [78] 0.949 | [79] 0.995 | [80] 0.995 | [81] 0.982 | [82] 0.996 | [83] 0.998 | [84] 0.995 | [85] 0.985 | [86] 0.986 | [87] 1 | [88] 0.939 | [89] 0.987 | [90] 1 | [91] 0.972 | [92] 1 | [93] 0.986 | [94] 0.963

CN[C@@H]1[C@@H](O)C(OC2[C@@H](N)C[C@@H](N)[C@H](O[C@H]3O[C@H](C(C)O)[C@@H](O)[C@H](O)[C@H]3N)[C@H]2O)OC[C@]1(C)O (stereo not given in full)
inactive: [1] 0.963 | [2] 0.984 | [3] 0.986 | [4] 0.978 | [5] 0.989 | [6] 0.973 | [7] 0.968 | [8] 0.991 | [9] 0.981 | [10] 0.969 | [11] 0.976 | [12] 0.985 | [13] 0.966 | [14] 0.978 | [15] 0.967 | [16] 0.997 | [17] 0.982 | [18] 0.969 | [19] 1.02 | [20] 0.969 | locus YDR195W, strain ref2 0.973 | [21] 0.979 | [22] 0.967 | [23] 0.979 | [24] 0.938 | [25] 0.982 | [26] 0.977 | [27] 0.985 | [28] 0.964 | [29] 0.981 | [30] 0.977 | [31] 0.966 | [32] 0.971 | [33] 0.977 | [34] 0.96 | [35] 0.98 | [36] 0.977 | [37] 0.963 | [38] 0.976 | [39] 0.977 | [40] 1.05 | [41] 1.05 | [42] 0.966 | [43] 0.96 | [44] 0.966 | [45] 0.989 | [46] 0.984 | [47] 0.97 | [48] 0.976 | [49] 0.984 | [50] 0.982 | [51] 0.988 | [52] 0.995 | [53] 0.988 | [54] 0.979 | [55] 0.971 | [56] 0.988 | [57] 0.971 | [58] 0.976 | [59] 0.973 | [60] 0.995 | [61] 0.974 | [62] 0.969 | [63] 1.02 | [64] 0.976 | [65] 0.972 | [66] 0.977 | [67] 0.962 | [68] 0.958 | [69] 0.981 | [70] 0.985 | [71] 0.975 | [72] 0.989 | [73] 1.01 | [74] 0.965 | [75] 0.975 | [76] 0.942 | [77] 0.994 | [78] 0.987 | [79] 0.967 | [80] 0.979 | [81] 0.969 | [82] 0.974 | [83] 0.975 | [84] 0.976 | [85] 0.964 | [86] 1.04 | [87] 0.983 | [88] 0.981 | [89] 0.954 | [90] 0.983 | [91] 0.995 | [92] 0.988 | [93] 0.977 | [94] 1.02
